GPR151 activ: human GPR151 activation; Q8TDV0; PathHunter beta-arrestin GPR151 cells, luminescence; activation, % at 11.2 µM; 650,000 compounds, 1% hits; in the data active = activation above about 4.9%;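 note: 0% = median of compound wells and 100% = cells with positive control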
TEAD-YAP block: TEAD-YAP interaction inhibition | HEK-TIYL cells, TEAD-Gal4/YAP UAS-luciferase luminescence | inhibition, % at 9.12 µM | 640,000 compounds, 1.4% hits | AID 1259422; in the data active = inhibition above about 32%;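 note: 0% = median of test compound wells and 100% = reference inhibitor wells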
FBW7 activator: activators of human E3 ligase FBW7; AlphaScreen FBW7–phospho-cyclin E peptide binding, activator screen; normalized activity (activation), % at 26.1 µM; 650,000 compounds, 0.13% hits; in the data active = normalized activity above about 1.9%;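 note: purified mutant Fbw7 with reduced substrate affinity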
Target sequence (Q969H0 whole entry, looked up): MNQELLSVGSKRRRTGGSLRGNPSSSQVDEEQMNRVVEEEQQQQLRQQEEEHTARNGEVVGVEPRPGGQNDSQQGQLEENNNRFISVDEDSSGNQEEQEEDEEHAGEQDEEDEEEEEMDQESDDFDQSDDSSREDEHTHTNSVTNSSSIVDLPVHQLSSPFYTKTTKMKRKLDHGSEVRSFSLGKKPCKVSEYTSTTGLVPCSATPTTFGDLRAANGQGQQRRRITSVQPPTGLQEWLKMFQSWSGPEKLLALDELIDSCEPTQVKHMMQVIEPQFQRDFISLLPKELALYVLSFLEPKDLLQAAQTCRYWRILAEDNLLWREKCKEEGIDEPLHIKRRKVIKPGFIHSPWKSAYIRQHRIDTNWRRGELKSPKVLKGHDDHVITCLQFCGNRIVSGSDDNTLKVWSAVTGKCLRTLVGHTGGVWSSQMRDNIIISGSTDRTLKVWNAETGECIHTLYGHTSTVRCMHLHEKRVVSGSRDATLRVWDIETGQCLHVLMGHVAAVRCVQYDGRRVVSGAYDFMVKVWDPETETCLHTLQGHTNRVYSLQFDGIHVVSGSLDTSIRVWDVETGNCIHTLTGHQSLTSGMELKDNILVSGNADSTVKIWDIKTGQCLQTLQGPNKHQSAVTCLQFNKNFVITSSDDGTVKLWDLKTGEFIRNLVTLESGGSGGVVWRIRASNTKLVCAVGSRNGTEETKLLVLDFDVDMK
MITF inh: inhibitors of human MITF; 650,000 compounds, 0.91% hits; O75030; inhibition, % at 2.6 µM; AlphaScreen MITF homodimerization, bead proximity signal; in the data active = inhibition above about 50%;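 note: 0% = vehicle wells with protein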
MITF inh conf: confirmation of human MITF inhibitors. shares compounds with MITF inh. AlphaScreen MITF homodimerization, biotin/His-MITF beads. inhibition, % at 2.6 µM. 4,700 compounds, 16% hits;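 active = inhibition above a cutoff derived from the DMSO control wells, cut at about 28% in these data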;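 note: 0% = MITF dimer wells with DMSO only; inhibitors lower the bead chemiluminescence by keeping MITF from dimerizing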
AlphaScreen DR: optically interferes with AlphaScreen signal in dose response. shares compounds with MITF inh. AlphaScreen optical interference counterscreen, cell-free. IC50, µM. 480 compounds, 6% hits. AID 1259373; call rule not given here
AlphaScreen intf2: counter-screen: compounds optically interfering with AlphaScreen; shares compounds with MITF inh; 4,700 compounds, 7.6% hits; inhibition, % at 2.6 µM; LysRS AlphaScreen counterscreen, signal interference, triplicate; AID 1259376;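 active = inhibition above a cutoff derived from the DMSO control wells, cut at about 30% in these data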
* = called active by the depositor; · = no result shown. Shown are actives, neighbours in structure and some others; about 3.5% of the full set was active somewhere.

SMILES	GPR151 activ	TEAD-YAP block	FBW7 activator	MITF inh	MITF inh conf	AlphaScreen intf2	others
Cc1ccc(Cn2nnc3c(=O)[nH]c(C4CCN(C(=O)c5ccco5)CC4)nc32)cc1	0.9	6.5	0.2	24.5	·	·
O=C1Nc2cc(C(=O)N3CCCC3)ccc2NC1CSCc1ccc(F)cc1 (stereo not drawn)	-2.3	-2.4	-0.2	-1.7	·	·
COc1ccccc1CN1CCN(C(=O)c2ccncc2)CC1	-0.6	1.0	-0.2	65.1*	-9.0	-3.8
CN(C)C(=O)N1CCN(S(=O)(=O)c2cccc([N+](=O)[O-])c2)CC1	-0.3	12.5	-0.2	77.2*	29.8*	-6.4	AlphaScreen DR=>6.48
COc1ccc(CCNc2nc(-c3cccc(C(C)=O)c3)nc3c2ncn3-c2ccsc2)cc1	1.4	-0.8	0.0	0.0	·	·
C/C(=N\NC(=O)c1ccc(Br)o1)c1ccncc1	1.6	-38.7	0.2	16.5	·	·
c1cc(NCc2cccs2)cc(-c2nc3ccccc3o2)c1	0.7	-83.7	0.3	6.9	·	·
CCCC(=O)Nc1nnc(-c2ccc(Cl)s2)o1	1.3	-21.3	-0.1	-6.5	·	·
CC(=O)NS(=O)(=O)c1ccc(NC(=O)c2ncoc2-c2ccc3ccccc3c2)cc1	-1.6	-10.3	0.0	-5.4	·	·
C1CN(c2nc3nonc3nc2N2CCOCC2)CCO1	-0.2	1.5	-0.1	10.1	·	·
Cc1cc(Cl)c(OCCOCCN2CCNCC2)c(Cl)c1	2.7	2.5	-0.1	90.0*	18.1	11.1
Nc1cccc(-c2ncc(C(=O)NCc3ccccc3)s2)c1	0.6	3.2	0.1	10.8	·	·
Oc1c(C(Nc2ncccn2)c2ccc(F)cc2)ccc2cccnc12 (stereo not drawn)	2.1	0.6	0.0	14.9	·	·
O=C(Nc1ccc([N+](=O)[O-])cc1)c1cccnc1Cl	-0.7	-5.0	0.0	15.3	·	·
CC1CN(CCOc2ccc3ccccc3c2)CC(C)O1 (stereo not drawn)	-0.8	-10.8	0.3	29.7	·	·
FC(F)(F)c1ccccc1CN1CCN(C2CCCCCC2)CC1	0.5	7.7	-0.1	78.0*	8.9	24.4
CC1CCN(C(=O)Nc2ccc(Cl)cc2)CC1	-0.2	-50.1	0.5	18.8	·	·
O=C(CCCC[C@@H]1SC[C@@H]2NC(=O)N[C@@H]21)NCCCC[C@H](NC(=O)CCN1C(=O)C=CC1=O)C(=O)O	-2.0	·	·	123.6*	123.7*	100.6*
C/C(CC(=O)Nc1cccc2c1CCCC2)=N\NC(=O)CCc1ccccc1	0.2	-1.9	-0.3	15.4	·	·
COc1ccc(-c2cc(C3CC3)nc(SCC(=O)c3ccc(Br)cc3)c2C#N)cc1	-0.9	-1.9	0.1	6.9	·	·
O=C(c1ccc([N+](=O)[O-])cc1)N1CCN(Cc2cccc3ccccc23)CC1	2.0	-5.5	-0.4	57.7*	29.0*	16.4	AlphaScreen DR=>5.48
O=CC12c3ccccc3C(c3ccccc31)C1C(=O)N(c3ccc([N+](=O)[O-])cc3)C(=O)C12 (stereo not drawn)	-0.7	9.6	0.2	5.8	·	·
CN(C)c1nc(Nc2ccc(F)cc2)c2cnn(C)c2n1	2.2	-3.4	-0.2	2.5	·	·
CCOCC(=O)N1CCC(Cn2cnc3cc(C)c(C)cc32)CC1	0.1	5.7	-0.4	66.3*	4.4	16.3
CCN1C(=O)/C(=C/c2ccco2)S/C1=N/S(=O)(=O)c1ccc(C)cc1	0.4	-3.5	0.1	52.9*	9.8	5.3
SMILES	GPR151 activ	TEAD-YAP block	FBW7 activator	MITF inh	MITF inh conf	AlphaScreen intf2	others
NC(=O)NC(=O)CC1S/C(=N/N=C2\CSC(=O)N2)NC1=O (stereo not drawn)	-0.6	10.0	-0.3	95.6*	72.3*	100.3*
O=C(O)CCCC[C@H]1SC[C@H]2NC(=O)N[C@H]21	1.4	-11.8	-0.5	116.8*	122.8*	100.6*
O=C(CSc1nc2ccccc2c(=O)n1CC1CCC(C(=O)NCCc2ccccc2)CC1)NC1CCCC1 (stereo not drawn)	0.7	-3.6	0.0	-11.1	·	·
COC(=O)C(C(=O)OC)=C(/C=C/N(C)C)N(C)C	0.2	-4.7	-0.2	74.4*	13.5	16.1
O=C(NCCCn1ccnc1)C1CC12CCN(C(=O)c1scc3c1CCCC3)CC2 (stereo not drawn)	-0.5	4.9	0.0	3.5	·	·
CCN1CCN(CCCCOc2ccc(C)cc2C)CC1	-0.4	-4.9	0.0	59.0*	2.5	8.0
O=C(NCc1cccnc1)/C(=C/c1cccnc1)NC(=O)c1ccccc1	-1.0	2.5	0.2	8.2	·	·
COc1ccc(/C=C\c2nc(O)c([N+](=O)[O-])c(=O)[nH]2)cc1O	-0.8	1.3	-0.1	-8.6	·	·
Cc1ccc(O)c(NC(=S)NC(=O)/C=C/c2ccco2)c1	0.1	14.8	-0.2	62.0*	29.6*	29.4	AlphaScreen DR=>6.48
COc1cccc(CN(C)CCN(C)C)c1O	-1.9	0.6	0.1	-0.6	·	·
O=[N+]([O-])c1ccccc1S(=O)(=O)N1CCN(Cc2ccccc2C(F)(F)F)CC1	-1.3	6.0	0.0	60.5*	8.5	12.5
COc1cccc(OC)c1OCCN(C)C	-0.5	5.3	0.0	58.7*	21.8	-6.6
c1cc(CN2CCN(Cc3ccc4c(c3)OCO4)CC2)co1	-1.2	-3.2	0.3	65.9*	1.4	8.8
O=C(N/N=C/C=C/c1ccco1)c1ccncc1	-0.3	5.0	-0.5	67.5*	75.6*	-2.6	AlphaScreen DR=>6.48
Cc1ccc(NC(=O)CSCC(=O)Nc2ccccc2)cc1	-0.6	4.5	-0.1	3.9	·	·
CCc1ccc(CN2CCN(S(=O)(=O)CC)CC2)cc1	3.3	-8.5	-0.3	51.4*	24.6	17.0
CCOc1ccc(/C=C/C(=O)Nc2ccc(Cl)c([N+](=O)[O-])c2)cc1	-0.9	-6.5	-0.1	3.0	·	·
CC(C)c1cc(C(=O)Nc2ccc(Cl)cn2)nn1-c1nc2ccccc2s1	0.7	46.5*	0.1	15.6	·	·
O=C(Nc1cccc(F)c1)c1cnccn1	-1.8	-26.1	-0.1	-2.0	·	·
O=S(=O)(c1ccc(F)cc1)N1CCC(O)(c2cccnc2)CC1	-0.9	-1.4	-0.3	71.8*	11.6	17.1
COc1cc(CNC2CCCc3ccccc32)cc(OC)c1O (stereo not drawn)	0.2	18.1	0.1	57.2*	8.3	17.7
CCc1ccc(CN2CCN(S(=O)(=O)c3ccccc3)CC2)cc1	-1.2	0.9	0.4	55.2*	3.5	4.2
CCCS(=O)(=O)N1CCN(Cc2ccncc2)CC1	-0.7	-0.1	-0.1	62.3*	9.3	8.6
O=C1N[C@@H](COCc2ccccc2)C(=O)N2CCN(C(=O)NC3CCCCC3)C[C@H]12	2.2	-0.8	-0.1	72.0*	67.7*	-4.3	AlphaScreen DR=>6.48
